Compound activity as filed in PubChem.
In the library only some 7.5% were active in any assay of this set; here they are far more common.
B2AR arrestin = recruits beta-arrestin to the human beta2-adrenergic receptor; beta-arrestin recruitment to beta2AR, cell-based reporter; Potency, µM (top dose mostly 46.1 µM), hits mostly activators; 0.02% of 330,000 active; AID 492947; further: nearly all actives have a fitted effect of over 65% in size
VP16 counter = inhibits Gal4-VP16 luciferase reporter, ROR gamma counter-screen; Potency, µM (series often up to 53.6 µM), actives largely listed as inhibitors; Drosophila S2 Gal4-VP16 UAS-luciferase, luminescence, 20 h; 3.5% of 310,000 active;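 further: Gal4-VP16 expression switched on by copper sulfate through the metallothionein promoter; nearly all actives have a fitted effect of over 50% in size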
ELG1 repair inh = inhibitors of ELG1-dependent DNA repair in HEK293T cells; HEK293T ELG1-luciferase reporter, luminescence, 16 h; DNA damage induced by 5-fluorouridine; Potency, µM (highest dose often 46.1 µM), usual class: inhibitors; 2.3% of 330,000 active; AID 504467; further: nearly all actives have a fitted effect of over 55% in size
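DMSO vehicle served as the neutral condition. Each well held 2,000 cells given 5-fluorouridine plus compound; after 16 hr at 37 °C/5% CO2, ONE-Glo was added and luciferase measured 30 min later.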
TSHR antag = antagonists of human thyroid stimulating hormone receptor. P16473. TSHR-expressing cells, TSH-stimulated cAMP HTRF, 2 h; stronger effect = lower value. activity change, negative = inhibition, % at 11.5 µM. 0.2% of 330,000 active;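 active means activity change below a set negative limit, meaning inhibition stronger than a set level, cut at about -70% in these data; inconclusive means activity change between two set negative limits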
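TSHR-expressing cells were treated with compounds, then stimulated with TSH at EC80 (4nM final) for 2 hours at 37 deg C. Cellular cAMP was measured by HTRF competition between lysate cAMP and cAMP-d2 for a cryptate-labelled anti-cAMP antibody.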
RORgamma inh = blocks mouse ROR gamma transcriptional activity. AID 2551. Potency, µM (top dose mostly 53.6 µM), actives largely listed as inhibitors. P51450. Drosophila S2 Gal4-RORgamma UAS-luciferase reporter, 20 h. 5.4% of 310,000 active; further: nearly all actives have a fitted effect of over 60% in size
Target sequence (P51450 whole entry, looked up, the tested form may be a part): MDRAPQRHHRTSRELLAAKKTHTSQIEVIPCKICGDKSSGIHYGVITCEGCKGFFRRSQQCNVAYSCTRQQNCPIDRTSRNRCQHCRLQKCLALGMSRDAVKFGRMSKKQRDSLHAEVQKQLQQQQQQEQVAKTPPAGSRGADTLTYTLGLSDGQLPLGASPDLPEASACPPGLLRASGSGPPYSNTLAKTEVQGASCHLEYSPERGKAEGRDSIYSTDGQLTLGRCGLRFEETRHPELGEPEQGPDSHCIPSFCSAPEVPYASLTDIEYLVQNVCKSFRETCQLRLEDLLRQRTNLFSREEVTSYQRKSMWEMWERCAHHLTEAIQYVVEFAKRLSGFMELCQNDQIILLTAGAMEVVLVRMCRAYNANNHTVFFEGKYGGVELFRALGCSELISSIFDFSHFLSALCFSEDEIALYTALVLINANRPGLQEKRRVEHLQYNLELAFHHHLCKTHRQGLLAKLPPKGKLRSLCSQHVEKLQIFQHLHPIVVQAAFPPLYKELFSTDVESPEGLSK
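Schneider cells (Drosophila), stable Gal4 DBD–ROR gamma + UAS-luc; 1 hr cmpd preincubation; Cu2+ induction 700 uM final; 20 hr ambient; luminescence.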
Large screens that a line does not name were inactive. Unless noted, the call rests on the fitted dose curve; in most records, active means well fitted curve in the direction sought with a large enough effect; inconclusive means small, poorly fitted or top-dose-only effect, or another doubt; inactive means no such curve, though single readings can be large; an effect the other way counts as inactive or inconclusive.

Cc1ccccc1-c1cn(-c2ccccc2)c(=S)[nH]1	VP16 counter 10µM, RORgamma inh 3.2µM
Oc1ccc(/C=N/N=C/c2ccc(O)c(O)c2)cc1O	VP16 counter inconclusive
Cc1ccc(S(=O)(=O)C2(S(=O)(=O)c3ccc(C)cc3)CC2)cc1	ELG1 repair inh 23.1µM
COc1ccc(CC(=O)N2CCc3ccccc3C2)cc1	ELG1 repair inh inconclusive
c1ccc(CSC2=NNC(c3ccccn3)S2)cc1 (centres undefined)	ELG1 repair inh inconclusive
COc1ccc(O)c(/C=N/Nc2nc(Nc3ccccc3)nc(-n3nc(C)cc3C)n2)c1	B2AR arrestin inconclusive, VP16 counter 0.63µM, ELG1 repair inh 2.6µM, RORgamma inh 0.63µM
O=C(Oc1ccccc1)N1CCC2(CC1)CN(c1ccccc1)C2	none (no result: B2AR arrestin, ELG1 repair inh, TSHR antag)
O=C(Nc1cccc(NC(=S)NC(=O)c2cccs2)c1)c1ccccc1	VP16 counter inconclusive, RORgamma inh 10µM
O=C(Nc1nc(-c2ccccn2)cs1)c1cc(Cl)ccc1[N+](=O)[O-]	VP16 counter 2.82µM, ELG1 repair inh inconclusive, RORgamma inh 1.12µM
Cc1cc(NC(=O)c2ccc3c(c2)OCO3)no1	VP16 counter inconclusive, ELG1 repair inh inconclusive, RORgamma inh inconclusive
Cc1ccccc1-c1cc2c(nn1)-c1ccccc1C2=O	VP16 counter 8.91µM, ELG1 repair inh inconclusive, RORgamma inh 10µM
Cc1cc(NC(=O)CSc2nccn2-c2cccc(C)c2C)no1	ELG1 repair inh inconclusive
C/C(=N\NC(=O)c1cc2ccccc2cc1O)c1cccs1	VP16 counter inconclusive, ELG1 repair inh inconclusive
CC(C)CC1(C)N=C(c2ccccc2)C(=S)N1 (centres undefined)	VP16 counter 2.8µM, RORgamma inh 2.8µM
CN(C)C(=O)CSc1cccc2cccnc12	B2AR arrestin inconclusive, VP16 counter inconclusive, ELG1 repair inh inconclusive, RORgamma inh 10µM
O=C(O)c1cccc(COc2ccc(CO)cc2Cl)c1	VP16 counter 5µM, ELG1 repair inh inconclusive, RORgamma inh 1.8µM
N#Cc1ccc(S(=O)(=O)N2CCN(Cc3cccs3)CC2)cc1	none (no result: VP16 counter, RORgamma inh)
CC(C)Oc1ccc(C(=O)OC(C)C(=O)Nc2nc(-c3cccc([N+](=O)[O-])c3)cs2)cc1 (centres undefined)	ELG1 repair inh 16µM
CCOC(=O)CCCCC1=CC2=CC(=O)C(C)(O)C(=O)C2=CO1 (centres undefined)	none (no result: B2AR arrestin, ELG1 repair inh, TSHR antag)
CC(C)C(=O)N(c1cc2sc(=O)oc2c2ccccc12)S(=O)(=O)c1cccs1	VP16 counter inconclusive, RORgamma inh 22.4µM
Cn1c(=O)c2c(nc(Br)n2CC(=O)C23CC4CC(CC(C4)C2)C3)n(C)c1=O	ELG1 repair inh 14.6µM
Cc1ccc(-n2cc(-c3ccccc3)c3c(=O)[nH]cnc32)cc1	none
Brc1cc2c(cc1CN1CCc3ccccc3C1)OCO2	none
C=CCOC(=O)C1=C(C)NC(SCC(N)=O)=C(C#N)C1c1cccs1 (centres undefined)	none
Cc1cc(C)nc(NC(=O)c2ccc(C)c([N+](=O)[O-])c2)n1	none
Cc1cccc(-c2n[nH]c(=S)n2/N=C/c2ccc(C)o2)c1	VP16 counter 11µM, RORgamma inh inconclusive
Cc1nc2ccc(NC(=O)c3cncc(Br)c3)cc2s1	ELG1 repair inh 23.1µM, RORgamma inh inconclusive
CC(C)CN1C(=O)c2ccc(C(=O)Nc3ccccn3)cc2C1=O	ELG1 repair inh inconclusive
Cn1c(Cn2c3ccccc3c3ccccc32)n[nH]c1=S	VP16 counter 12.6µM, RORgamma inh 3.55µM
COc1cccc(C(=O)Nc2nnc(SCC(=O)Nc3ccc(NC(C)=O)cc3)s2)c1	VP16 counter inconclusive, ELG1 repair inh inconclusive, RORgamma inh 11µM
Cc1cc(NC(=O)C2CCCCC2)nc2c1c(=O)oc1ccccc12	none
O=C(Nc1ccc(Cl)cc1)Nc1ccccc1C(=O)O	VP16 counter 11µM, ELG1 repair inh inconclusive, RORgamma inh 7.1µM
Cc1nnc(NC(=O)CSC2CCCCC2)s1	RORgamma inh 22µM
Cc1ccc(NC(=O)CN2C(=O)S/C(=C\c3cc(Cl)c(OCC(=O)O)c(Cl)c3)C2=O)cc1	none
O=C(c1ccco1)N1N=C(c2ccc(Cl)cc2)CC1(O)C(F)(F)F (centres undefined)	VP16 counter 5.62µM, RORgamma inh inconclusive
Cc1cccc2c3c(ccc12)C1=C(C(=O)C3=O)[C@@H](C)CO1	none (no result: B2AR arrestin, ELG1 repair inh, TSHR antag)
CC1=C(C)CC(C(=O)Nc2nccs2)C(C(=O)O)C1 (centres undefined)	none
COc1ccc(/C=C/C(=O)NC(=S)NNC(=O)Cc2cccs2)cc1OC	RORgamma inh inconclusive
CN(CC(=O)Nc1ccc(N2CCOCC2)cc1)Cc1c(O)ccc2ccccc12	RORgamma inh 1.8µM
Cc1ccc(NS(=O)(=O)c2ccc3c(c2)CCC(=O)N3)cc1	none (no result: VP16 counter, RORgamma inh)
CCNC(=S)N/N=C/c1ccc(C#N)cc1	VP16 counter 18µM, ELG1 repair inh inconclusive, RORgamma inh 7.1µM
O=c1c2ccccc2nc(/C=C/c2ccc(Br)cc2)n1CCCO	none
COc1ccc(S(=O)(=O)N(C)c2ccc(C(=O)Nc3cccnc3)cc2)cc1	ELG1 repair inh 23µM, RORgamma inh inconclusive
CCC(C)Nc1nc2c(c(=O)n(C)c(=O)n2C)n1Cc1ccc(Cl)cc1 (centres undefined)	ELG1 repair inh inconclusive
O=Cc1ccc(CO)o1	none (no result: B2AR arrestin, ELG1 repair inh, TSHR antag)
O=C1C2=CC[C@H]3C(=O)N(Cc4ccccc4)C(=O)[C@@H]3[C@@H]2[C@H](O)[C@@H]2O[C@H]12	VP16 counter inconclusive, RORgamma inh 2.24µM (no result: B2AR arrestin, ELG1 repair inh, TSHR antag)
O=C(NC1=NCCS1)c1ccccc1OCc1ccccc1Cl	VP16 counter inconclusive, RORgamma inh 10µM
CCCCNS(=O)(=O)c1ccc2nc(SCC(=O)Nc3sccc3C#N)[nH]c2c1	VP16 counter 13µM, ELG1 repair inh 16µM
Nc1nc(NC2CC2)c2ncn([C@H]3C=C[C@@H](CO)C3)c2n1	none (no result: B2AR arrestin, ELG1 repair inh, TSHR antag)
Cc1ccc(-c2c(C#N)c(N)n3c(nc4ccccc43)c2C#N)cc1	VP16 counter inconclusive, ELG1 repair inh 18.4µM, RORgamma inh inconclusive
CCC(C)(Oc1ccc(C2(c3ccc(OC(C)(CC)C(=O)O)cc3)CCCCC2)cc1)C(=O)O (centres undefined)	none (no result: B2AR arrestin, ELG1 repair inh, TSHR antag)
CC(C)(C)OC(=O)N/N=C\c1ccc([N+](=O)[O-])s1	VP16 counter inconclusive, ELG1 repair inh inconclusive
Cc1ccc(/C=N/n2c(C3CCCCC3)n[nH]c2=S)o1	VP16 counter inconclusive, RORgamma inh 11µM
COc1ccccc1C(=O)NC(=O)COC(=O)c1ncc(Cl)c(Cl)c1Cl	ELG1 repair inh inconclusive (no result: VP16 counter, RORgamma inh)
C=CC[C@@H]1C=C[C@@H](O/N=C(/C)CCC(=O)OC[C@@H]2O[C@H](C#Cc3ccccc3)C=C[C@@H]2Oc2ccc(C)cc2)[C@@H](CO)O1	none (no result: B2AR arrestin, ELG1 repair inh, TSHR antag)
CCN(CC)CCn1c(NCc2ccccn2)nc2ccccc21	none
